Shown are actives, neighbours in structure and some others; about 3.8% of the full set was active somewhere.
ERb SRC1 inh: blocks coactivator binding to human estrogen receptor beta | Q92731 | TR-FRET ER-beta LBD / SRC1-Cy5 peptide binding; receptor agonist-loaded with 1 µM estradiol | inhibition, % at 25.6 µM | actives 1.3% (n = 86,000) | AID 633;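 active means compounds whose percent inhibition of the receptor-coactivator binding signal exceeds about 50% in the single-dose screen, limit read from the data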;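 further: 0% = receptor plus peptide wells without compound and 100% = peptide-only wells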
Target sequence (Q92731 whole entry, looked up, the tested form may be a part): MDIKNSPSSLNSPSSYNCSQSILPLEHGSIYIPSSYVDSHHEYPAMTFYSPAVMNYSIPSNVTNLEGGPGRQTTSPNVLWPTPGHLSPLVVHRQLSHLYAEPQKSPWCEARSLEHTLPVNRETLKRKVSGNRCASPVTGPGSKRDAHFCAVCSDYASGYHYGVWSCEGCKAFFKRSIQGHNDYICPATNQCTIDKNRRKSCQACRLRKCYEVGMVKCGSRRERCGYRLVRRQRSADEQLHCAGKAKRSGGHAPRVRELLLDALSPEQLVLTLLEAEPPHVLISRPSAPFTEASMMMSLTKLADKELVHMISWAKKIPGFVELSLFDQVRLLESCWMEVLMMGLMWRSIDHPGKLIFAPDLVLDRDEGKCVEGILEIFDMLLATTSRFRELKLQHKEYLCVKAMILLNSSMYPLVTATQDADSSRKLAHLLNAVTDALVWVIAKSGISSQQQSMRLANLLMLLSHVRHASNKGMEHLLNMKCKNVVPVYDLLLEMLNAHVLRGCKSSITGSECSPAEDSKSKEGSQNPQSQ
ERa coact pot: enhances coactivator binding to human estrogen receptor alpha; P03372; TR-FRET ERalpha-LBD/SRC-Cy5 coactivator binding, 2 h; 100 = basal binding, no effect; coactivator binding (% of control), % at 25.6 µM; actives 1.3% (n = 86,000); AID 639; in the data active means activity above about 200%;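 further: binding measured in presence of low estradiol as agonist stimulus; 0% = peptide alone without receptor and 100% = receptor with peptide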
Calb biofilm kill: kills Candida albicans biofilms. C. albicans biofilm + clotrimazole, Alamar Blue. inhibition, % at 6 µM. actives 0.14% (n = 85,000);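 active means inhibition above 20%; inactive means inhibition below 20%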;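 further: preformed 24 hr biofilms exposed to compound for 48 hr; 0% = biofilm without compound and 100% = blank killed by clotrimazole plus chlorhexidine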
ERa coact inh: ER-alpha (human) coactivator binding inhibition | P03372 | TR-FRET ER-alpha LBD / SRC-1 peptide, estradiol-bound | inhibition, % at 25.6 µM | actives 1.7% (n = 86,000) | AID 629; in the data active means inhibition above about 50%;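 further: 0% = receptor plus peptide control and 100% = peptide only without receptor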
MT1-MMP txn act: MT1-MMP promoter transcription activation | HT1080 MT1-MMP promoter luciferase reporter, luminescence, overnight; hits give high values | activation factor at 10 µM | actives 0.16% (n = 86,000) | AID 750;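 active means activation factor of at least 2 for MT1-MMP transcription at 10 µM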
Smad3 inh: blocks human Smad3 binding to FoxH1 peptide. inhibition, % at 25 µM. P84022. TR-FRET Smad3/Dy647-FoxH1 peptide binding, europium anti-His. actives 0.29% (n = 88,000);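 active means compounds that reduce the energy-transfer binding signal between the protein and its labelled peptide by more than half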;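 further: 0% = Smad3 plus labelled peptide maximal FRET and 100% = peptide-only background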
Numbers without * were called inactive; [ ] = dose if it differs, or a comment.

For CCc1nc2ccccc2c(C(=O)OCC(=O)Nc2cccc(S(=O)(=O)N3CCOCC3)c2)c1C the results were ERb SRC1 inh -18, ERa coact pot 115, Calb biofilm kill 1, ERa coact inh -13, MT1-MMP txn act 1 and Smad3 inh 89*.
O=C(O)c1ccc(C(=O)O)c(C(=O)Nc2ccc3c(c2)Cc2ccccc2-3)c1 was read as Smad3 inh 3.
Screening Nc1ccc(-c2nc3c(Cl)c(N)ccc3[nH]2)cc1 returned ERb SRC1 inh 53*[fluorescence artefact?], ERa coact pot 109, Calb biofilm kill -2, ERa coact inh 6, MT1-MMP txn act 1 and Smad3 inh 2.
`CC(C)Cn1c(CN2C(=O)c3ccccc3C2=O)nc2ccccc2c1=O` gave ERb SRC1 inh 25, ERa coact pot 370*[fluorescence artefact?], Calb biofilm kill 3, ERa coact inh 29, MT1-MMP txn act 1.2 and Smad3 inh 28.
CSc1nc(-c2ccccc2)nc2[nH]ccc(=O)c12 was read as ERb SRC1 inh 25, ERa coact pot 317*, Calb biofilm kill 5, ERa coact inh 52*[fluorescence artefact?], MT1-MMP txn act 0.9 and Smad3 inh -6.
Cc1cccc(OCC(=O)Nc2ccc(N3CCN(S(C)(=O)=O)CC3)cc2)c1 was read as ERb SRC1 inh 2, ERa coact pot 108, Calb biofilm kill -10, ERa coact inh 12, MT1-MMP txn act 1.2 and Smad3 inh -4.
`O=C(Nc1ccc(-n2nncc2-c2ccco2)cc1)c1cccc(F)c1` gave ERb SRC1 inh 17, ERa coact pot 99, Calb biofilm kill 5, ERa coact inh 16, MT1-MMP txn act 1.1 and Smad3 inh -14.
Screening Cc1cc(C)cc(OCc2nnc(SCC(=O)c3ccc(Br)cc3)o2)c1 returned ERb SRC1 inh -18, ERa coact pot 202*, Calb biofilm kill 2, ERa coact inh -19, MT1-MMP txn act 1.2 and Smad3 inh 10.
`O=C(NCCCN1CCOCC1)C1CC(=O)N(CCc2ccccc2)C1` (configuration not stated) gave MT1-MMP txn act 1.1.
Cc1c(C(=O)OCC(=O)c2ccc3c(c2)OCCO3)oc2ccccc12 was read as ERb SRC1 inh 1, ERa coact pot 178, Calb biofilm kill 4, ERa coact inh 2, MT1-MMP txn act 1.4 and Smad3 inh 2.
COc1ccc(OC)c(N=c2oc3c(OC)cccc3cc2C(=O)NCc2ccco2)c1 was read as ERb SRC1 inh 50*[fluorescence artefact?], ERa coact pot 44, Calb biofilm kill 4, ERa coact inh 75*[fluorescence artefact?], MT1-MMP txn act 1.4 and Smad3 inh -1.
`CC(=O)Nc1nc(NC(C)=O)c2[nH]c(CO)nc2n1` gave Smad3 inh 10.
For O=C(COC(=O)C1CC2C=CC1C2)NCc1ccco1 (configuration not stated) the results were ERb SRC1 inh 57*, ERa coact pot 162, Calb biofilm kill 8, ERa coact inh 72*[fluorescence artefact?], MT1-MMP txn act 1.2 and Smad3 inh 12.
For Cc1ccccc1NC(=O)CSc1nc2c(c(-c3ccco3)c1C#N)CCCC2 the results were ERb SRC1 inh 16, ERa coact pot 290*[fluorescence artefact?], Calb biofilm kill -5, ERa coact inh 24, MT1-MMP txn act 1.2 and Smad3 inh 8.
Screening Cc1ccc(C)n1-c1cccc(C(=O)O)c1 returned ERb SRC1 inh 25, ERa coact pot 328*, Calb biofilm kill 6, ERa coact inh 0, MT1-MMP txn act 1.2 and Smad3 inh 1.
For O=[N+]([O-])c1ccc(C2=Nn3c(nnc3-c3ccc(Cl)cc3)SC2)o1 the results were Smad3 inh 6.
c1cc(-c2nc3cc(Cc4ccc5oc(-c6ccncc6)nc5c4)ccc3o2)ccn1 was read as ERb SRC1 inh 22, ERa coact pot 221*[fluorescence artefact?], Calb biofilm kill 3, ERa coact inh 9, MT1-MMP txn act 0.9 and Smad3 inh 7.
Screening O=C(CSc1n[nH]c(-c2ccco2)n1)Nc1sc2c(c1C(=O)Nc1ccccc1)CCCC2 returned ERb SRC1 inh 35, ERa coact pot 78, Calb biofilm kill 4, ERa coact inh 51*, MT1-MMP txn act 1 and Smad3 inh 14.

Screens deposited in PubChem BioAssay by several laboratories.
